Measured values reported in PubChem BioAssay AID1159580 (chemical genetic matrix, 2015).
Several values for one entry are separate records, joined by “and”; a condition that tells them apart may be missing. Equal entries are not always repeated. The whole screen tested about 5,500 compounds, of which about 2,000 (36%) were called active. About 18% were inconclusive and are not listed. The list shows a part of the results. Values without a mark were called inactive. No stated cut-off is given here; in the data, active means normalized growth mostly below about 0.91 (no sharp cut-off); inconclusive means no clear call, values can overlap the other calls; inactive means mostly above about 0.92.

Assay: chemical genetic growth profiling, strain panel (AID 1159580);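 further: tested at 20 µM; growth read once vehicle control cultures reached saturation at 30 °C; 1 = growth at the plate median or of vehicle wells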
Settings: S. cerevisiae deletion strains, growth OD

For `CCn1cc(C(=O)O)c(=O)c2cnc(N3CCCC3)nc21`, which normalized growth (locus YAL021C, strain ccr4, stronger effect = lower value) is on record?
Its normalized growth is 0.898 (active).

What about the normalized growth (locus YAL026C, strain drs2, stronger effect = lower value) of the same molecule?
The normalized growth was 0.956.

What about the normalized growth (locus YAL030W, strain snc1, stronger effect = lower value) of the same molecule?
Its normalized growth is 0.997.

What about the normalized growth (locus YBL061C, strain skt5, stronger effect = lower value) of the same molecule?
The normalized growth was 1.01.

And the normalized growth (locus YBR009C, strain hhf1, stronger effect = lower value)?
The normalized growth was 1.04.

And the normalized growth (locus YBR021W, strain FUR4, stronger effect = lower value)?
The normalized growth was 1.03.

And the normalized growth (locus YBR023C, strain chs3, stronger effect = lower value)?
Its normalized growth is 1.

What about the normalized growth (locus YBR171W, strain sec66, stronger effect = lower value) of the same molecule?
The normalized growth was 1.

What about the normalized growth (locus YBR229C, strain ROT2, stronger effect = lower value) of the same molecule?
Its normalized growth is 1.01.

What about the normalized growth (locus YBR231C, strain swc5, stronger effect = lower value) of the same molecule?
The normalized growth was 1.03.

What about the normalized growth (locus YBR279W, strain paf1, stronger effect = lower value) of the same molecule?
The normalized growth was 0.989.

And the normalized growth (locus YCL011C, strain gbp2, stronger effect = lower value)?
The normalized growth was 1.

What about the normalized growth (locus YCL016C, strain dcc1, stronger effect = lower value) of the same molecule?
Its normalized growth is 1.

And the normalized growth (locus YCL029C, strain bik1, stronger effect = lower value)?
Its normalized growth is 0.997.

What about the normalized growth (locus YCL061C, strain MRC1, stronger effect = lower value) of the same molecule?
Its normalized growth is 1.

And the normalized growth (locus YCL069W, strain vba3, stronger effect = lower value)?
The normalized growth was 0.997.

What about the normalized growth (locus YCR088W, strain abp1, stronger effect = lower value) of the same molecule?
Its normalized growth is 1.01.

What about the normalized growth (locus YDL005C, strain med2, stronger effect = lower value) of the same molecule?
Its normalized growth is 1.

And the normalized growth (locus YDL035C, strain GPR1, stronger effect = lower value)?
Its normalized growth is 1.02.

And the normalized growth (locus YDL040C, strain nat1, stronger effect = lower value)?
Its normalized growth is 0.991.

What about the normalized growth (locus YDL074C, strain BRE1, stronger effect = lower value) of the same molecule?
The normalized growth was 1.04.

And the normalized growth (locus YDL101C, strain DUN1, stronger effect = lower value)?
Its normalized growth is 1.02.

And the normalized growth (locus YDL134C, strain PPH21, stronger effect = lower value)?
The normalized growth was 1.03.

What about the normalized growth (locus YDL185W, strain tfp1, stronger effect = lower value) of the same molecule?
The normalized growth was 1.01.

What about the normalized growth (locus YDL192W, strain arf1, stronger effect = lower value) of the same molecule?
The normalized growth was 0.993.

And the normalized growth (locus YDR001C, strain nth1, stronger effect = lower value)?
The normalized growth was 1.01.

What about the normalized growth (locus YDR069C, strain doa4, stronger effect = lower value) of the same molecule?
Its normalized growth is 1.

And the normalized growth (locus YDR101C, strain arx1, stronger effect = lower value)?
The normalized growth was 0.999.

And the normalized growth (locus YDR137W, strain rgp1, stronger effect = lower value)?
The normalized growth was 0.95.

And the normalized growth (locus YDR159W, strain sac3, stronger effect = lower value)?
The normalized growth was 1.01.

What about the normalized growth (locus YDR162C, strain NBP2, stronger effect = lower value) of the same molecule?
The normalized growth was 1.01.

And the normalized growth (locus YDR195W, strain ref2)?
The normalized growth was 1.04.

What about the normalized growth (locus YDR297W, strain sur2, stronger effect = lower value) of the same molecule?
The normalized growth was 1.01.

And the normalized growth (locus YDR318W, strain mcm21, stronger effect = lower value)?
The normalized growth was 1.

And the normalized growth (locus YDR334W, strain swr1, stronger effect = lower value)?
Its normalized growth is 1.01.

What about the normalized growth (locus YDR335W, strain msn5, stronger effect = lower value) of the same molecule?
Its normalized growth is 1.

And the normalized growth (locus YDR388W, stronger effect = lower value)?
Its normalized growth is 1.01.

What about the normalized growth (locus YDR392W, strain spt3, stronger effect = lower value) of the same molecule?
Its normalized growth is 1.03.

What about the normalized growth (locus YDR502C, strain sam2, stronger effect = lower value) of the same molecule?
The normalized growth was 1.01.

And the normalized growth (locus YEL003W, strain gim4, stronger effect = lower value)?
Its normalized growth is 1.01.

What about the normalized growth (locus YEL037C, strain rad23, stronger effect = lower value) of the same molecule?
Its normalized growth is 0.999.

What about the normalized growth (locus YEL061C, strain CIN8 (second series), stronger effect = lower value) of the same molecule?
The normalized growth was 1.

What about the normalized growth (locus YEL061C, strain CIN8, stronger effect = lower value) of the same molecule?
Its normalized growth is 0.999.

What about the normalized growth (locus YER015W, strain faa2, stronger effect = lower value) of the same molecule?
The normalized growth was 1.

What about the normalized growth (locus YER016W, strain bim1, stronger effect = lower value) of the same molecule?
Its normalized growth is 1.01.

And the normalized growth (locus YER110C, stronger effect = lower value)?
Its normalized growth is 1.

What about the normalized growth (locus YER111C, strain swi4, stronger effect = lower value) of the same molecule?
The normalized growth was 1.02.

What about the normalized growth (locus YER155C, strain BEM2 (second series), stronger effect = lower value) of the same molecule?
The normalized growth was 0.998.

What about the normalized growth (locus YER155C, strain BEM2, stronger effect = lower value) of the same molecule?
Its normalized growth is 1.01.

What about the normalized growth (locus YER167W, strain BCK2, stronger effect = lower value) of the same molecule?
Its normalized growth is 1.01.

And the normalized growth (locus YFR010W, strain ubp6, stronger effect = lower value)?
The normalized growth was 0.997.

And the normalized growth (locus YGL078C, strain dbp3, stronger effect = lower value)?
Its normalized growth is 1.

What about the normalized growth (locus YGL086W, strain mad1, stronger effect = lower value) of the same molecule?
Its normalized growth is 1.

What about the normalized growth (locus YGL167C, strain pmr1, stronger effect = lower value) of the same molecule?
Its normalized growth is 1.01.

What about the normalized growth (locus YGL173C, strain kem1, stronger effect = lower value) of the same molecule?
Its normalized growth is 1.

And the normalized growth (locus YGL227W, strain vid30, stronger effect = lower value)?
Its normalized growth is 1.01.

And the normalized growth (locus YGL240W, strain doc1, stronger effect = lower value)?
Its normalized growth is 1.05.

And the normalized growth (locus YGL248W, strain PDE1, stronger effect = lower value)?
Its normalized growth is 1.

What about the normalized growth (locus YGL253W, strain hxk2, stronger effect = lower value) of the same molecule?
Its normalized growth is 1.04.

And the normalized growth (locus YGR078C, strain PAC10, stronger effect = lower value)?
The normalized growth was 1.01.

What about the normalized growth (locus YGR135W, strain pre9, stronger effect = lower value) of the same molecule?
Its normalized growth is 1.01.

And the normalized growth (locus YGR252W, strain gcn5, stronger effect = lower value)?
Its normalized growth is 1.12.

And the normalized growth (locus YHR013C, strain ard1, stronger effect = lower value)?
Its normalized growth is 0.998.

What about the normalized growth (locus YHR027C, strain rpn1, stronger effect = lower value) of the same molecule?
Its normalized growth is 1.

And the normalized growth (locus YHR030C, strain SLT2, stronger effect = lower value)?
The normalized growth was 1 and 0.991.

What about the normalized growth (locus YHR079C, strain IRE1 (second series), stronger effect = lower value) of the same molecule?
The normalized growth was 1.

And the normalized growth (locus YHR079C, strain IRE1, stronger effect = lower value)?
Its normalized growth is 0.998.

What about the normalized growth (locus YHR094C, strain hxt1, stronger effect = lower value) of the same molecule?
Its normalized growth is 0.999.

What about the normalized growth (locus YHR129C, strain ARP1, stronger effect = lower value) of the same molecule?
Its normalized growth is 1.02.

And the normalized growth (locus YHR142W, strain chs7, stronger effect = lower value)?
The normalized growth was 0.962.

What about the normalized growth (locus YHR200W, strain rpn10, stronger effect = lower value) of the same molecule?
Its normalized growth is 0.998.

What about the normalized growth (locus YIL066C, strain RNR3, stronger effect = lower value) of the same molecule?
Its normalized growth is 1.01.

And the normalized growth (locus YIL073C, strain SPO22, stronger effect = lower value)?
The normalized growth was 1.1.

What about the normalized growth (locus YIL125W, strain kgd1, stronger effect = lower value) of the same molecule?
The normalized growth was 1.01.

And the normalized growth (locus YIR030C, strain dcg1, stronger effect = lower value)?
The normalized growth was 0.987.

What about the normalized growth (locus YJL092W, strain hpr5, stronger effect = lower value) of the same molecule?
Its normalized growth is 1.01.

And the normalized growth (locus YJL095W, strain BCK1 (second series), stronger effect = lower value)?
The normalized growth was 1.

And the normalized growth (locus YJL095W, strain BCK1, stronger effect = lower value)?
The normalized growth was 1.

And the normalized growth (locus YJL115W, strain asf1, stronger effect = lower value)?
Its normalized growth is 0.94.

What about the normalized growth (locus YJL129C, strain trk1, stronger effect = lower value) of the same molecule?
The normalized growth was 1.11.

What about the normalized growth (locus YJL134W, strain LCB3, stronger effect = lower value) of the same molecule?
The normalized growth was 1.

What about the normalized growth (locus YJL154C, strain vps35, stronger effect = lower value) of the same molecule?
The normalized growth was 0.991.

And the normalized growth (locus YJL164C, strain tpk1, stronger effect = lower value)?
The normalized growth was 0.99.

What about the normalized growth (locus YJL166W, strain qcr8, stronger effect = lower value) of the same molecule?
Its normalized growth is 0.996.

And the normalized growth (locus YJL168C, strain set2, stronger effect = lower value)?
The normalized growth was 1.

What about the normalized growth (locus YJL187C, strain SWE1 (second series), stronger effect = lower value) of the same molecule?
Its normalized growth is 0.997.

What about the normalized growth (locus YJL187C, strain SWE1, stronger effect = lower value) of the same molecule?
The normalized growth was 1.

And the normalized growth (locus YJR043C, strain POL32, stronger effect = lower value)?
Its normalized growth is 1.03.

And the normalized growth (locus YJR066W, strain TOR1, stronger effect = lower value)?
Its normalized growth is 0.982.

What about the normalized growth (locus YJR075W, strain HOC1, stronger effect = lower value) of the same molecule?
Its normalized growth is 1.02.
